# Reference: PubChem BioAssay (NCI)
# This is part of a sample that, as a whole, favours compounds with a hit. Of some 83,000 tested, about 20% had one in any assay.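 In brief: 96-well plates, 48 h treatment, single concentration, percent growth endpoint.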 Values without a mark were called inactive. Calls of active or inactive are those of the source. Rule for the calls: active = growth percent below 10; inactive = the rest.
# Tests used:
# Assay in all cases: NCI-60 one-dose screen, 48 h (100 = growth as untreated, 0 = no growth, -100 = all killed)
# Settings in all cases: 10 µM
# SR leukemia = system: SR leukemia
# RPMI-8226 leukemia = system: RPMI-8226 leukemia
# OVCAR-8 ovarian = system: OVCAR-8 ovarian
# OVCAR-5 ovarian = system: OVCAR-5 ovarian
# OVCAR-4 ovarian = system: OVCAR-4 ovarian
# SK-OV-3 ovarian = system: SK-OV-3 ovarian
# IGROV1 ovarian = system: IGROV1 ovarian
# OVCAR-3 ovarian = system: OVCAR-3 ovarian
# HS 578T breast = system: HS 578T breast
# NCI/ADR-RES ovarian = system: NCI/ADR-RES ovarian
# T-47D breast = system: T-47D breast
# BT-549 breast = system: BT-549 breast
# MDA-MB-435 melanoma = system: MDA-MB-435 melanoma
# SW-620 colon = system: SW-620 colon
# MCF7 breast = system: MCF7 breast
# HCT-116 colon = system: HCT-116 colon
# HCC-2998 colon = system: HCC-2998 colon
# KM12 colon = system: KM12 colon
SMILES,growth (SR leukemia),growth (RPMI-8226 leukemia),growth (OVCAR-8 ovarian),growth (OVCAR-5 ovarian),growth (OVCAR-4 ovarian),growth (SK-OV-3 ovarian),growth (IGROV1 ovarian),growth (OVCAR-3 ovarian),growth (HS 578T breast),growth (NCI/ADR-RES ovarian),growth (T-47D breast),growth (BT-549 breast),growth (MDA-MB-435 melanoma),growth (SW-620 colon),growth (MCF7 breast),growth (HCT-116 colon),growth (HCC-2998 colon),growth (KM12 colon)
O=C(Nc1ccc(OCc2nnc(-c3ccccc3)o2)c(F)c1)Nc1ccc(Cl)c(Cl)c1,6.91% (active),25.5%,61.6%,93.4%,50.6%,89.6%,57.7%,53.6%,63.2%,58.6%,33.7%,79%,68.8%,66.3%,57.7%,49.2%,58.5%,34.1%
Cc1ccc(S(=O)(=O)Oc2ccccc2-c2ccccc2)cc1,8.73% (active),34.4%,41.6%,63.6%,60.7%,23%,35.6%,-28.1% (active),-21.5% (active),-7.58% (active),37.1%,44.3%,-41.5% (active),20.8%,15.9%,14.6%,46.3%,15.6%
CCN(CC)CCCOC(=O)Nc1ccccc1Cl,101%,97.3%,111%,110%,115%,111%,123%,124%,121%,107%,106%,111%,105%,102%,112%,113%,110%,111%
CCN(Cc1ccccc1)C1CCN(Cc2cc(Br)ccc2O)CC1,7.57% (active),21.9%,59.9%,68.1%,36.9%,76.9%,44.6%,51.8%,56.6%,36.1%,44.3%,80.6%,52.1%,63.7%,46.5%,38.7%,2.04% (active),51.3%
CCCCCCCCCCCCCC[n+]1ccc(C)cc1,-38.2% (active),-29.7% (active),-19.1% (active),3.81% (active),7.84% (active),-24.2% (active),-79.5% (active),-57.2% (active),-22.6% (active),66.6%,12.4%,-45% (active),-64.8% (active),-3.73% (active),0.934% (active),0.372% (active),-69.7% (active),-97.9% (active)
Cc1cc(Nc2cccc(F)c2)nc(NCc2ccccc2)n1,23%,-3.16% (active),19.2%,60.9%,15.9%,80.6%,27.1%,0.169% (active),68.4%,11%,15.6%,82%,23.2%,22.7%,15.1%,15.8%,26.9%,14.1%
CC(=O)OC1Oc2ccccc2-c2oc(=O)c(-c3ccc(F)cc3)cc21 (configuration not stated),65.3%,90.8%,77.7%,104%,88.6%,92.6%,59.8%,110%,-26.6% (active),96.4%,77.2%,80.6%,51.5%,12.8%,63.2%,86.5%,–,89.9%
Cc1ccc(-c2cc(-c3cccc(Nc4ccnc5cc(Cl)ccc45)c3)nc3nc(N)[nH]c(=O)c23)cc1,48.9%,92.8%,92.5%,108%,111%,111%,76.7%,92.7%,104%,100%,35%,86.4%,99.8%,95.8%,72.5%,91.3%,91.5%,70.5%
CCCCCCCCCCCC(c1ccccc1)N(C)C (configuration not stated),77%,83.5%,97.7%,99.2%,84.7%,108%,96.1%,106%,93.3%,96.1%,99.7%,101%,102%,95.4%,91.3%,94.4%,–,104%
COc1ccc(-c2csc(-c3cc(Cl)cc(Cl)c3Cl)n2)cc1,88.8%,93.5%,29.7%,109%,85.2%,90.5%,58.3%,105%,80.4%,97.1%,50.6%,102%,80.7%,46.4%,56.2%,108%,–,86.9%
CCSc1nc2c([nH]1)c(=O)n(C)c(=S)n2C,118%,112%,108%,99.1%,114%,103%,116%,112%,115%,105%,99.6%,118%,109%,102%,113%,114%,106%,103%
CCOC(=O)CNC(=O)Nc1ccc(Oc2ccc(NC(=O)NCC(=O)OCC)cc2)cc1,94.2%,99.9%,98.4%,112%,106%,104%,102%,107%,101%,101%,106%,111%,95.4%,98%,76.4%,98.1%,93.3%,105%
O=S(=O)(O)C1(O)CCCCC1,83.1%,81.5%,79.3%,90.5%,79.1%,94.9%,65.9%,103%,104%,95.4%,85.7%,112%,89.2%,81.5%,78%,50.9%,110%,82.9%
C#Cc1ccc(-n2c(/C=C/c3cc(OC)c(OC)c(OC)c3)nc3ncccc3c2=O)cc1,11.2%,40.9%,75.1%,120%,63.4%,65.9%,56.3%,4.62% (active),75.4%,54.6%,58.9%,59.7%,-9.47% (active),49.1%,25%,–,91%,–
N#C/C(=C\N1C(=O)/C(=C/c2cccc([N+](=O)[O-])c2)SC1=S)c1nc2ccccc2s1,73.4%,60.4%,94.7%,102%,61.4%,77.7%,83.7%,90.4%,95.9%,94.1%,54.7%,78.3%,76.2%,105%,70.9%,81.6%,100%,81.3%
CC(=O)c1c(O)cc2c3c1OC(C)(C)C1CCC(C)(CC31)O2 (configuration not stated),86.7%,54.4%,86.3%,97.7%,89.6%,97.6%,96.2%,93.8%,115%,89.6%,66.4%,90.8%,104%,107%,119%,86.8%,115%,94.8%
CC(=O)OC1Oc2ccccc2-c2oc(=O)c(-c3cc(=O)oc4cc(O)ccc34)cc21 (configuration not stated),3.66% (active),46.7%,89.1%,75.8%,77.2%,83.3%,49.4%,63.8%,59.5%,75.5%,-17.5% (active),61.4%,86.8%,92.2%,85.5%,87.3%,–,89.2%
CCOc1nc(-c2ccccc2)cc2c(O)c(C(=O)NCCCO)[nH]c(=O)c12,141%,51.2%,108%,92.4%,103%,84.6%,57.6%,93.1%,100%,113%,97.4%,97.6%,94.9%,96.4%,90.3%,98.9%,–,99.1%
